Test results reported in PubChem BioAssay AID1159580 (chemical genetic matrix, 2015).
Several values for one entry are separate records, joined by “and”; a condition that tells them apart may be missing. Identical values can stand only once. Hit rate of the full screen: of about 5,500 compounds, about 2,000 (36%) were called active. Another 18% or so got no clear call; they are omitted. No stated cut-off is given here; in the data, active means normalized growth mostly below about 0.91 (no sharp cut-off); inconclusive means no clear call, values can overlap the other calls; inactive means mostly above about 0.92. This is one part of the list.

Assay: chemical genetic growth profiling, strain panel (AID 1159580);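 further: tested at 20 µM; growth read once vehicle control cultures reached saturation at 30 °C; 1 = growth at the plate median or of vehicle wells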
Conditions: S. cerevisiae deletion strains, growth OD

Measured: normalized growth

Nc1c2c(nc3ccccc13)CCCC2O (stereo not drawn)
inactive: locus YAL021C, strain ccr4, stronger effect = lower value 1.01 | locus YAL026C, strain drs2, stronger effect = lower value 1.01 | locus YAL030W, strain snc1, stronger effect = lower value 1.01 | locus YAL040C, strain CLN3, stronger effect = lower value 1.05 | locus YBL061C, strain skt5, stronger effect = lower value 1.01 | locus YBR009C, strain hhf1, stronger effect = lower value 1 | locus YBR021W, strain FUR4, stronger effect = lower value 0.94 | locus YBR023C, strain chs3, stronger effect = lower value 1.01 | locus YBR171W, strain sec66, stronger effect = lower value 1 | locus YBR229C, strain ROT2, stronger effect = lower value 1.01 | locus YBR231C, strain swc5, stronger effect = lower value 0.998 | locus YBR279W, strain paf1, stronger effect = lower value 1.02 | locus YCL011C, strain gbp2, stronger effect = lower value 1.01 | locus YCL016C, strain dcc1, stronger effect = lower value 1 | locus YCL029C, strain bik1, stronger effect = lower value 0.974 | locus YCL061C, strain MRC1 (second series), stronger effect = lower value 1.01 | locus YCL061C, strain MRC1, stronger effect = lower value 1.03 | locus YCL069W, strain vba3, stronger effect = lower value 1.01 | locus YCR088W, strain abp1, stronger effect = lower value 1 | locus YDL005C, strain med2, stronger effect = lower value 1 | locus YDL035C, strain GPR1, stronger effect = lower value 0.994 | locus YDL040C, strain nat1, stronger effect = lower value 1.01 | locus YDL074C, strain BRE1, stronger effect = lower value 1.04 | locus YDL101C, strain DUN1, stronger effect = lower value 1.01 | locus YDL134C, strain PPH21, stronger effect = lower value 1.01 | locus YDL185W, strain tfp1, stronger effect = lower value 0.964 | locus YDL192W, strain arf1, stronger effect = lower value 0.987 | locus YDR001C, strain nth1, stronger effect = lower value 1.01 | locus YDR069C, strain doa4, stronger effect = lower value 1 | locus YDR101C, strain arx1, stronger effect = lower value 0.995 | locus YDR137W, strain rgp1, stronger effect = lower value 1.01 | locus YDR159W, strain sac3, stronger effect = lower value 0.997 | locus YDR162C, strain NBP2, stronger effect = lower value 0.985 | locus YDR195W, strain ref2 0.917 | locus YDR297W, strain sur2, stronger effect = lower value 1.01 | locus YDR318W, strain mcm21, stronger effect = lower value 0.982 | locus YDR334W, strain swr1, stronger effect = lower value 1.01 | locus YDR335W, strain msn5, stronger effect = lower value 1.01 | locus YDR363W, strain ESC2, stronger effect = lower value 1 | locus YDR388W, stronger effect = lower value 0.985 | locus YDR392W, strain spt3, stronger effect = lower value 0.902 | locus YDR502C, strain sam2, stronger effect = lower value 0.998 | locus YEL003W, strain gim4, stronger effect = lower value 1.01 | locus YEL037C, strain rad23, stronger effect = lower value 1.01 | locus YEL061C, strain CIN8 (second series), stronger effect = lower value 1.01 | locus YEL061C, strain CIN8, stronger effect = lower value 1.03 | locus YER002W, strain NOP16, stronger effect = lower value 1.01 | locus YER015W, strain faa2, stronger effect = lower value 1 | locus YER016W, strain bim1, stronger effect = lower value 0.991 | locus YER110C, stronger effect = lower value 0.981 | locus YER111C, strain swi4, stronger effect = lower value 1 | locus YER155C, strain BEM2 (second series), stronger effect = lower value 1 | locus YER155C, strain BEM2, stronger effect = lower value 0.994 | locus YER167W, strain BCK2, stronger effect = lower value 1 | locus YFR010W, strain ubp6, stronger effect = lower value 1 | locus YGL078C, strain dbp3, stronger effect = lower value 0.992 | locus YGL086W, strain mad1, stronger effect = lower value 1.01 | locus YGL167C, strain pmr1, stronger effect = lower value 1 | locus YGL173C, strain kem1, stronger effect = lower value 1.01 | locus YGL227W, strain vid30, stronger effect = lower value 0.995 | locus YGL240W, strain doc1, stronger effect = lower value 0.987 | locus YGL248W, strain PDE1, stronger effect = lower value 1.02 | locus YGL253W, strain hxk2, stronger effect = lower value 1 | locus YGR078C, strain PAC10, stronger effect = lower value 1.03 | locus YGR135W, strain pre9, stronger effect = lower value 0.979 | locus YGR229C, strain SMI1, stronger effect = lower value 1.02 | locus YGR252W, strain gcn5, stronger effect = lower value 0.998 | locus YHR013C, strain ard1, stronger effect = lower value 0.945 | locus YHR027C, strain rpn1, stronger effect = lower value 1.01 | locus YHR030C, strain SLT2, stronger effect = lower value 0.993 and 0.981 | locus YHR079C, strain IRE1 (second series), stronger effect = lower value 0.976 | locus YHR079C, strain IRE1, stronger effect = lower value 0.983 | locus YHR094C, strain hxt1, stronger effect = lower value 0.992 | locus YHR129C, strain ARP1, stronger effect = lower value 1 | locus YHR142W, strain chs7, stronger effect = lower value 1.03 | locus YHR200W, strain rpn10, stronger effect = lower value 0.973 | locus YIL066C, strain RNR3, stronger effect = lower value 1.02 | locus YIL073C, strain SPO22, stronger effect = lower value 0.912 | locus YIL125W, strain kgd1, stronger effect = lower value 0.996 | locus YIR030C, strain dcg1, stronger effect = lower value 0.979 | locus YJL092W, strain hpr5, stronger effect = lower value 1.03 | locus YJL095W, strain BCK1 (second series), stronger effect = lower value 1.01 | locus YJL095W, strain BCK1, stronger effect = lower value 1.05 and 0.988 | locus YJL115W, strain asf1, stronger effect = lower value 1 | locus YJL129C, strain trk1, stronger effect = lower value 1.05 | locus YJL134W, strain LCB3, stronger effect = lower value 0.996 | locus YJL154C, strain vps35, stronger effect = lower value 1.01 | locus YJL164C, strain tpk1, stronger effect = lower value 1.02 | locus YJL166W, strain qcr8, stronger effect = lower value 1.01 | locus YJL168C, strain set2, stronger effect = lower value 0.991 | locus YJL187C, strain SWE1 (second series), stronger effect = lower value 1.03 | locus YJL187C, strain SWE1, stronger effect = lower value 1.02 | locus YJR043C, strain POL32, stronger effect = lower value 1.02
